3CLpro inhibitor – SARS-CoV 3CLpro protease inhibition | hit rate 0.14% among 290,000 | P0C6X7 | inhibition, % at 6 µM | recombinant SARS-CoV 3CLpro, quenched FRET peptide cleavage; in the data active = inhibition above about 12%
Vc quorum ag – quorum light induction in luxS cqsA deficient V. cholerae. V. cholerae BH1578 lux reporter, luminescence, 6 h. activation, % at 18.7 µM. hit rate 0.16% among 350,000; in the data active = activation mostly above about 9.7%, no sharp cut-off
PfHsp40 yeast – compounds rescuing yeast from Plasmodium falciparum HSP40 toxicity. hit rate 0.68% among 340,000. S. cerevisiae expressing PfHsp40, growth rescue, ATP luminescence. growth rescue, % at 12.5 µM. AID 504582; in the data active = growth rescue above about 28%, passing the limit was not always enough;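 also: yeast W303a lacking pdr1 and pdr3 grown in galactose medium; growth measured after three days at 30 °C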
PriA SSB inh – blocks PriA binding to SSB C-terminal tail | hit rate 0.6% among 430,000 | inhibition, % at 33 µM | AlphaScreen SSBct-PriA binding, biotinylated peptide; in the data active = inhibition mostly above about 37%, no sharp cut-off; inactive = mostly below about 20%
PrP UTR inh – suppresses PrP 5' UTR mRNA reporter expression; cell-based PrP 5' UTR mRNA reporter, plate reader; inhibition, % (test concentration not listed); hit rate 0.35% among 340,000; in the data active = inhibition above about 52%
PrPC TRFRET – inhibitors of human cell surface prion protein PrPC; hit rate 0.43% among 370,000; P04156; TR-FRET read-out; inhibition, % at 13.8 µM; AID 720596; in the data active = inhibition above about 24%
PrPC confirm – confirmation of inhibitors of cell surface human prion protein. shares compounds with PrPC TRFRET. cell surface PrPC level, TR-FRET. inhibition, % at 13.8 µM. hit rate 65% among 1,500. AID 743200; in the data active = inhibition above about 25%
LD9 tox – kills or reduces viability of LD9 cells in PrPc counter-screen; shares compounds with PrPC TRFRET; hit rate 29% among 1,500; inhibition, % at 13.8 µM; AID 743201; LD9 cells cytotoxicity, luminescence viability; in the data active = inhibition above about 9.5%
Each line names hits and unclear results; the compound was inactive in the other large screens (follow-up assays come after a bar, where shown). Rows were chosen to be rich in hits. Some 1.6% of all compounds tested hit in one or more screens of this group.

NS(=O)(=O)c1cccc(NC(=O)CSc2ncnc3ccccc23)c1	PrPC TRFRET 37 | PrPC confirm 36 | LD9 tox inactive
CCOC(=O)Nc1nc(-c2ccccc2)c(C(=O)c2ccc(Cl)cc2)s1	PrPC TRFRET 25 | PrPC confirm inactive | LD9 tox 9.6
CS(=O)(=O)c1cccc(C(=O)Nc2cccc(-c3nc4ccccc4[nH]3)c2)c1	PrPC TRFRET 129.0 | PrPC confirm inactive | LD9 tox 20.4
Cc1ccc(-n2nc3c(=S)[nH]nc(C)c3c2C)cc1	PrPC TRFRET 110.5 | PrPC confirm 122.4 | LD9 tox inactive
C=CCn1c(SCC(=O)CC(=O)OCC)nc2sc3c(c2c1=O)CCCC3	none (no result: 3CLpro inhibitor, Vc quorum ag, PfHsp40 yeast, PrP UTR inh, PrPC TRFRET)
CCCCOC(=S)NC(=O)c1sc2ccccc2c1Cl	PrPC TRFRET 43 | PrPC confirm inactive | LD9 tox inactive
Cc1cccc(NC(=O)CSc2nnc(-c3ccncc3)n2CC2CCCO2)c1 (stereo unspecified)	PrPC TRFRET 60.3 | PrPC confirm inactive | LD9 tox inactive
FC(F)(F)c1nnc2sc(-c3ccncc3)nn12	none
COc1ccc(C=Nc2cccnc2N)cc1	none (no result: PrPC TRFRET)
O=C(CC1SC(=NN=Cc2ccco2)NC1=O)Nc1ccccc1 (stereo unspecified)	none (no result: 3CLpro inhibitor, Vc quorum ag, PfHsp40 yeast, PrP UTR inh, PrPC TRFRET)
C=C1Nc2ccccc2N(CC(=O)Nc2nc(-c3ccccn3)cs2)C1=O	none (no result: 3CLpro inhibitor, Vc quorum ag, PfHsp40 yeast, PrP UTR inh, PrPC TRFRET)
COc1cc(/C=N/NC(=O)c2ccc(CN(C)S(=O)(=O)c3ccc(C)cc3)cc2)ccc1O	PrPC TRFRET 27.8 (no result: PriA SSB inh) | PrPC confirm inactive | LD9 tox inactive
COc1cccc(N2CCN(c3nc(C)c(C)c(=O)[nH]3)CC2)c1	none
CCCc1c(-c2ccc(F)cc2F)ncn1Cc1cccc(-c2ccccc2)c1	PrPC TRFRET 30 (no result: 3CLpro inhibitor, Vc quorum ag, PfHsp40 yeast, PriA SSB inh, PrP UTR inh) | PrPC confirm inactive | LD9 tox inactive
O=C(NCc1ccncc1)C(=O)N/N=C/c1ccc(OCc2ccccc2)cc1	none (no result: PriA SSB inh)
CCOC(=O)c1ccc(NC(=O)C2CCCN(S(=O)(=O)c3ccc(F)cc3)C2)cc1 (stereo unspecified)	PrPC TRFRET 30 | PrPC confirm inactive | LD9 tox inactive
CC(=O)N1CCCc2cc(S(=O)(=O)N3CCCC(C(=O)Nc4cccc(F)c4)C3)ccc21 (stereo unspecified)	PrPC TRFRET 36 | PrPC confirm 24 | LD9 tox 11
CC(C)(C)OC(=O)C[C@@H]1C/C=C/C[C@@H](CC(=O)N[C@@H](CO)Cc2ccccc2)C(=O)N2CCC[C@@H]2COC1=O	none (no result: 3CLpro inhibitor, Vc quorum ag, PfHsp40 yeast, PrP UTR inh, PrPC TRFRET)
Cc1ccc(C)c(S(=O)(=O)N2CCN(C(=O)c3ccccc3Cc3ccccc3)CC2)c1	PrPC TRFRET 55 (no result: 3CLpro inhibitor) | PrPC confirm inactive | LD9 tox inactive
CCCCCCCCCCCCCCCC[n+]1cccc2ccccc21	PrPC TRFRET 40 | PrPC confirm 51 | LD9 tox 55
Cc1nonc1NC(=O)CSc1nc(C2CCCCC2)nc2ccccc12	PrPC TRFRET 50 | PrPC confirm 53 | LD9 tox inactive
COc1cc(C(=O)NNC(=O)c2cc(-c3ccccc3)n[nH]2)cc(OC)c1C	PrPC TRFRET 26 (no result: 3CLpro inhibitor) | PrPC confirm inactive | LD9 tox inactive
c1ccc([C@@H]2CO2)cc1	none (no result: 3CLpro inhibitor, PfHsp40 yeast, PrP UTR inh, PrPC TRFRET)
O=C(NCCOc1ccc(F)cc1)c1cccs1	none (no result: 3CLpro inhibitor, Vc quorum ag, PfHsp40 yeast, PrP UTR inh, PrPC TRFRET)
CSc1nc2c([nH]1)c(=S)n(C)c(=O)n2C	PrPC TRFRET 34 (no result: 3CLpro inhibitor) | PrPC confirm inactive | LD9 tox inactive
O=C(NCC(c1ccco1)N1CCCC1)c1ccc(Cl)cc1 (stereo unspecified)	none
COc1ccc(CNC(=O)C2CCCN(S(=O)(=O)c3ccc4c(c3)CCCN4C(C)=O)C2)cc1 (stereo unspecified)	none
C=CCn1c(SCC(=O)Nc2nsc(-c3ccccc3C)n2)nc2sc3c(c2c1=O)CC[C@H](C)C3	none (no result: 3CLpro inhibitor, Vc quorum ag, PfHsp40 yeast, PrP UTR inh, PrPC TRFRET)
CCOc1ccccc1C(=O)Nc1ccc2nc(C)[nH]c(=O)c2c1	PrPC TRFRET 26 (no result: 3CLpro inhibitor, Vc quorum ag, PfHsp40 yeast, PriA SSB inh, PrP UTR inh) | PrPC confirm inactive | LD9 tox inactive
CO[C@H]([C@H](C)/C=C/N(C)C=O)[C@@H](C)C(O)CC[C@H](C)[C@H](O)[C@H](C)[C@H]1OC(=O)/C=C/C(C)=C/C[C@H](O)C[C@@H]2C=CC[C@@H](C[C@H](OC)[C@@]3(CO3)[C@@H](OC)C[C@@H](OC)[C@@H]1C)O2 (stereo partly specified)	PrPC TRFRET 26 (no result: 3CLpro inhibitor, Vc quorum ag, PfHsp40 yeast, PriA SSB inh, PrP UTR inh) | PrPC confirm inactive | LD9 tox 25
CC(CCc1ccccc1)NC(=O)C1COCC(=O)N1Cc1cccs1 (stereo unspecified)	none (no result: 3CLpro inhibitor, Vc quorum ag, PfHsp40 yeast, PrP UTR inh, PrPC TRFRET)
Nc1ccc(Br)cc1F	none (no result: 3CLpro inhibitor, Vc quorum ag, PfHsp40 yeast, PrP UTR inh, PrPC TRFRET)
CO[C@H]([C@H](C)/C=C/N(C)C=O)[C@@H](C)C(=O)CC[C@H](C)[C@H](O)[C@H](C)[C@H]1OC(=O)/C=C/C(C)=C/C[C@H](O)C[C@@H]2C=CC[C@@H](C[C@H](OC)[C@@H](CO)[C@@H](OC)C[C@@H](OC)[C@@H]1C)O2	PrPC TRFRET 38 (no result: 3CLpro inhibitor, Vc quorum ag, PfHsp40 yeast, PriA SSB inh, PrP UTR inh) | PrPC confirm 34 | LD9 tox 24
CCN(CC)C(=O)CSc1nc(O)c(Cc2ccccc2)c(=O)n1-c1ccccc1	PrPC TRFRET 60 | PrPC confirm 53 | LD9 tox inactive
O=C(Nc1ccc(N2CCN(C(=O)c3ccco3)CC2)cc1)c1ccc2c(c1)OCO2	PrPC TRFRET 25 | PrPC confirm inactive | LD9 tox inactive
Nc1nonc1C(=O)NN=Cc1cc(Br)ccc1O	none (no result: 3CLpro inhibitor, Vc quorum ag, PfHsp40 yeast, PrP UTR inh, PrPC TRFRET)
CO[C@H]([C@H](C)/C=C/N(C)C=O)[C@@H](C)C(=O)CC[C@H](C)[C@H](O)[C@H](C)[C@H]1OC(=O)/C=C/C(C)=C/[C@H](O)[C@H](OC)C[C@@H]2C=CC[C@@H](C[C@H](OC)[C@@H](CO)[C@@H](OC)C[C@@H](OC)[C@@H]1C)O2	PrPC TRFRET 37 (no result: 3CLpro inhibitor, Vc quorum ag, PfHsp40 yeast, PriA SSB inh, PrP UTR inh) | PrPC confirm 32 | LD9 tox 23
O=C(c1ccc(C(F)(F)F)cc1)C1CCCN(Cc2ccncc2)C1 (stereo unspecified)	PrPC TRFRET 29 | PrPC confirm inactive | LD9 tox 12
CC(=O)O[C@H]1CC[C@@]2(C)C(CCC3C2CC[C@]2(C)OC(=O)CCC32)C1 (stereo partly specified)	none
COc1ccc(C(=O)/C=C2\C(=O)Nc3ccccc32)cc1	none (no result: 3CLpro inhibitor, Vc quorum ag, PfHsp40 yeast, PrP UTR inh, PrPC TRFRET)
Cc1nc(SC2CCOC2=O)c2c(C)c(C)sc2n1 (stereo unspecified)	PrPC TRFRET 98 | PrPC confirm 103 | LD9 tox inactive
CCOc1ccc(NC(=O)Nc2ccc(Cc3ccncc3)cc2)cc1	PrPC TRFRET 33 | PrPC confirm 29 | LD9 tox inactive
CN1OC(Cn2cc(C#N)c(=O)n(C)c2=O)CC1c1ccccc1 (stereo unspecified)	PrPC TRFRET 25 | PrPC confirm inactive | LD9 tox inactive

Screening data (PubChem BioAssay)
